Test results: PubChem BioAssay
Calls of active or inactive are those of the source.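 How the source made its calls, unless noted: active means normalized viability below 100% at a tested concentration; inactive means the rest.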

Experiments:
[1] = ovarian cancer cell viability with rucaparib, profiling panel, oncology-focused library, rucaparib conditional (AID 1508598); conditions: patient-derived ovarian cancer cells, CellTiter-Glo viability, 144 h, stronger effect = lower value
[2] = sensitizers of A549 cells to miR-34 induction, primary screen, imaging, A549 dox-inducible miR-34, nuclei and caspase counts (AID 1347080;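 active means compounds whose cell count with miR-34 switched on is under 0.7 times the count with it off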); conditions: A549 miR-34 inducible, Hoechst nuclei count, 48 h
[3] = survival rescue of mitochondrial mutant cells in low glucose, primary screen, MELAS cybrids, Rieske KO mouse fibroblasts, CellTiter-Glo (AID 1508586;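 active means mean z-score across replicates of 1.96 or higher in either the MELAS or the Rieske mutant cell line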;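 further: z relative to plate mean and SD of compound and empty wells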)
[4] = at 1.25 µM, OCI-C5x cells, with rucaparib 10 µM, 100% = cells with rucaparib alone
[5] = at 1.25 µM, OCI-C5x cells, without rucaparib
[6] = at 1.25 µM, OCI-P5x cells, with rucaparib 20 µM, 100% = cells with rucaparib alone
[7] = at 1.25 µM, OCI-P5x cells, without rucaparib
[8] = at 5 µM, OCI-C5x cells, with rucaparib 10 µM, 100% = cells with rucaparib alone
[9] = at 5 µM, OCI-C5x cells, without rucaparib
[10] = at 5 µM, OCI-P5x cells, with rucaparib 20 µM, 100% = cells with rucaparib alone
[11] = at 5 µM, OCI-P5x cells, without rucaparib
[12] = stronger effect = lower value, cell number ratio, induced over uninduced
[13] = measured here: relative caspase fold change +Dox/-Dox
[14] = measured here: total cells with miR-34 induction, stronger effect = lower value
[15] = measured here: total cells without miR-34 induction
[16] = MELAS cybrid survival, CellTiter-Glo 48 h, stronger effect = higher value
[17] = Rieske KO mouse fibroblast survival, CellTiter-Glo 72 h

Cc1[nH]c(C=C2C(=O)Nc3ccc(S(=O)(=O)N(C)c4cccc(Cl)c4)cc32)c(C)c1C(=O)N1CCN(C)CC1
active: viability [1, 11] 58.4%
inactive: viability [1, 4] 138% | viability [1, 5] 151% | viability [1, 6] 114% | viability [1, 7] 107% | viability [1, 8] 133% | viability [1, 9] 126% | viability [1, 10] 102%

CN(CC(=O)N(Cc1ccc(C2CCCCC2)cc1)c1ccc(C(=O)O)cc1)S(=O)(=O)c1c(F)c(F)c(F)c(F)c1F
active: viability ([1]; at 0.000305 µM, OCI-P5x cells, with rucaparib 20 µM, 100% = cells with rucaparib alone) 97.3% | viability ([1]; at 0.00122 µM, OCI-P5x cells, with rucaparib 20 µM, 100% = cells with rucaparib alone) 96% | viability ([1]; at 0.00488 µM, OCI-P5x cells, with rucaparib 20 µM, 100% = cells with rucaparib alone) 92.6% | viability ([1]; at 0.00488 µM, OCI-P5x cells, without rucaparib) 97.4% | viability ([1]; at 0.0195 µM, OCI-P5x cells, with rucaparib 20 µM, 100% = cells with rucaparib alone) 97.6% | viability ([1]; at 0.0195 µM, OCI-P5x cells, without rucaparib) 95.6% | viability ([1]; at 0.0781 µM, OCI-P5x cells, with rucaparib 20 µM, 100% = cells with rucaparib alone) 93.1% | viability ([1]; at 0.0781 µM, OCI-P5x cells, without rucaparib) 94.2% | viability ([1]; at 0.313 µM, OCI-P5x cells, with rucaparib 20 µM, 100% = cells with rucaparib alone) 94.9% | viability ([1]; at 0.313 µM, OCI-P5x cells, without rucaparib) 95.1% | viability [1, 6] 8.63% | viability [1, 7] 75.3% | viability [1, 8] 3.43% | viability [1, 9] 2.98% | viability [1, 10] 0.394% | viability [1, 11] 0.691%
3920: cell count [2, 14]
inactive: fold change [2, 12] 0.95 | z-score [3, 16] 1.94 | viability ([1]; at 0.000305 µM, OCI-C5x cells, with rucaparib 10 µM, 100% = cells with rucaparib alone) 114% | viability ([1]; at 0.000305 µM, OCI-C5x cells, without rucaparib) 111% | viability ([1]; at 0.000305 µM, OCI-P5x cells, without rucaparib) 102% | viability ([1]; at 0.00122 µM, OCI-C5x cells, with rucaparib 10 µM, 100% = cells with rucaparib alone) 115% | viability ([1]; at 0.00122 µM, OCI-C5x cells, without rucaparib) 111% | viability ([1]; at 0.00122 µM, OCI-P5x cells, without rucaparib) 102% | viability ([1]; at 0.00488 µM, OCI-C5x cells, with rucaparib 10 µM, 100% = cells with rucaparib alone) 119% | viability ([1]; at 0.00488 µM, OCI-C5x cells, without rucaparib) 111% | viability ([1]; at 0.0195 µM, OCI-C5x cells, with rucaparib 10 µM, 100% = cells with rucaparib alone) 118% | viability ([1]; at 0.0195 µM, OCI-C5x cells, without rucaparib) 112% | viability ([1]; at 0.0781 µM, OCI-C5x cells, with rucaparib 10 µM, 100% = cells with rucaparib alone) 126% | viability ([1]; at 0.0781 µM, OCI-C5x cells, without rucaparib) 116% | viability ([1]; at 0.313 µM, OCI-C5x cells, with rucaparib 10 µM, 100% = cells with rucaparib alone) 115% | viability ([1]; at 0.313 µM, OCI-C5x cells, without rucaparib) 111% | viability [1, 4] 114% | viability [1, 5] 107%
4130: cell count [2, 15]
0.314: fold change [2, 13]
0.483: z-score [3, 17]

CC1(C)OC2C[C@H]3[C@@H]4CCC5=CC(=O)C=C[C@]5(C)[C@]4(F)C(O)C[C@]3(C)[C@@]2(C(=O)CO)O1 (some centres not stated)
6270: cell count [2, 15]
-0.501: z-score [3, 17]
inactive: fold change [2, 12] 0.812 | z-score [3, 16] -0.349
1.01: fold change [2, 13]
5100: cell count [2, 14]
